# Assay results as given in PubChem BioAssay AID1159580 (chemical genetic matrix, 2015).
# Among all 5,500 compounds or so, about 2,000 (36%) were called active. Another 18% or so got no clear call; they are omitted. The list shows a part of the results. A number with no mark means an inactive call. Cut-off read from the data, not from the text of the source: active = normalized growth mostly below about 0.91 (no sharp cut-off); inconclusive = no clear call, values can overlap the other calls; inactive = mostly above about 0.92.
# Assay: chemical genetic growth profiling, strain panel (AID 1159580);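 note: tested at 20 µM; growth read once vehicle control cultures reached saturation at 30 °C; 1 = growth at the plate median or of vehicle wells; lower values mean less growth of the strain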
# Settings: growth OD
smiles,measurement,setting,value
C=C1C(=O)O[C@@H]2C[C@@]3(C)CCC[C@H](C)C3=C[C@H]12,normalized growth,"S. cerevisiae deletion strains, locus YJR043C, strain POL32, active compounds read low",0.88
same,normalized growth,"S. cerevisiae deletion strains, locus YJR066W, strain TOR1, active compounds read low",0.939
same,normalized growth,"S. cerevisiae deletion strains, locus YKL009W, strain mrt4, active compounds read low",1.01
same,normalized growth,"S. cerevisiae deletion strains, locus YKL068W, active compounds read low",0.946
same,normalized growth,"S. cerevisiae deletion strains, locus YKL085W, strain MDH1 (second series), active compounds read low",0.909 (active)
same,normalized growth,"S. cerevisiae deletion strains, locus YKL085W, strain MDH1, active compounds read low",0.909 (active)
same,normalized growth,"S. cerevisiae deletion strains, locus YKL160W, strain elf1, active compounds read low",0.78 (active)
same,normalized growth,"S. cerevisiae deletion strains, locus YKL190W, strain CNB1, active compounds read low",0.934
same,normalized growth,"S. cerevisiae deletion strains, locus YKR001C, strain vps1, active compounds read low",0.496 (active)
same,normalized growth,"S. cerevisiae deletion strains, locus YKR026C, strain gcn3, active compounds read low",0.893 (active)
same,normalized growth,"S. cerevisiae deletion strains, locus YKR091W, strain srl3, active compounds read low",0.913 (active)
same,normalized growth,"S. cerevisiae deletion strains, locus YLL001W, strain dnm1, active compounds read low",0.842 (active)
same,normalized growth,"S. cerevisiae deletion strains, locus YLL026W, active compounds read low",0.869 (active)
same,normalized growth,"S. cerevisiae deletion strains, locus YLL041C, strain sdh2, active compounds read low",0.888 (active)
same,normalized growth,"S. cerevisiae deletion strains, locus YLR027C, strain aat2, active compounds read low",0.827 (active)
same,normalized growth,"S. cerevisiae deletion strains, locus YLR039C, strain RIC1, active compounds read low",0.221 (active)
same,normalized growth,"S. cerevisiae deletion strains, locus YLR058C, strain SHM2, active compounds read low",0.898
same,normalized growth,"S. cerevisiae deletion strains, locus YLR102C, strain apc9, active compounds read low",0.942
same,normalized growth,"S. cerevisiae deletion strains, locus YLR113W, strain HOG1, active compounds read low",0.991
same,normalized growth,"S. cerevisiae deletion strains, locus YLR221C, strain rsa3, active compounds read low",0.751 (active)
same,normalized growth,"S. cerevisiae deletion strains, locus YLR258W, strain gsy2, active compounds read low",0.819 (active)
same,normalized growth,"S. cerevisiae deletion strains, locus YLR262C, strain YPT6 (second series), active compounds read low",0.259 (active)
same,normalized growth,"S. cerevisiae deletion strains, locus YLR262C, strain YPT6, active compounds read low",0.268 (active)
same,normalized growth,"S. cerevisiae deletion strains, locus YLR268W, strain sec22, active compounds read low",0.668 (active)
same,normalized growth,"S. cerevisiae deletion strains, locus YLR320W, strain mms22, active compounds read low",0.597 (active)
same,normalized growth,"S. cerevisiae deletion strains, locus YLR330W, strain CHS5, active compounds read low",0.848 (active)
same,normalized growth,"S. cerevisiae deletion strains, locus YLR342W, strain FKS1 (second series), active compounds read low",0.864
same,normalized growth,"S. cerevisiae deletion strains, locus YLR342W, strain FKS1, active compounds read low",0.885 (active)
same,normalized growth,"S. cerevisiae deletion strains, locus YLR357W, strain rsc2, active compounds read low",0.662 (active)
same,normalized growth,"S. cerevisiae deletion strains, locus YLR370C, strain arc18, active compounds read low",0.899 (active)
same,normalized growth,"S. cerevisiae deletion strains, locus YLR371W, strain rom2, active compounds read low",0.646 (active)
same,normalized growth,"S. cerevisiae deletion strains, locus YLR384C, strain iki3, active compounds read low",0.87 (active)
same,normalized growth,"S. cerevisiae deletion strains, locus YLR418C, strain cdc73, active compounds read low",0.31 (active)
same,normalized growth,"S. cerevisiae deletion strains, locus YML016C, strain PPZ1, active compounds read low",0.85 (active)
same,normalized growth,"S. cerevisiae deletion strains, locus YML032C, strain rad52, active compounds read low",0.923
same,normalized growth,"S. cerevisiae deletion strains, locus YML120C, strain ndi1, active compounds read low",0.818 (active)
same,normalized growth,"S. cerevisiae deletion strains, locus YML124C, strain tub3, active compounds read low",0.896 (active)
same,normalized growth,"S. cerevisiae deletion strains, locus YMR058W, strain fet3, active compounds read low",0.8 (active)
same,normalized growth,"S. cerevisiae deletion strains, locus YMR078C, strain ctf18, active compounds read low",0.915
same,normalized growth,"S. cerevisiae deletion strains, locus YMR125W, strain sto1, active compounds read low",0.669 (active)
same,normalized growth,"S. cerevisiae deletion strains, locus YMR129W, active compounds read low",0.847 (active)
same,normalized growth,"S. cerevisiae deletion strains, locus YMR205C, strain PFK2, active compounds read low",0.653 (active)
same,normalized growth,"S. cerevisiae deletion strains, locus YMR223W, strain ubp8, active compounds read low",0.815 (active)
same,normalized growth,"S. cerevisiae deletion strains, locus YMR231W, strain pep5, active compounds read low",0.859 (active)
same,normalized growth,"S. cerevisiae deletion strains, locus YMR307W, strain GAS1, active compounds read low",0.654
same,normalized growth,"S. cerevisiae deletion strains, locus YNL067W, strain RPL9B, active compounds read low",0.896
same,normalized growth,"S. cerevisiae deletion strains, locus YNL071W, strain lat1, active compounds read low",0.377 (active)
same,normalized growth,"S. cerevisiae deletion strains, locus YNL153C, strain GIM3, active compounds read low",0.868 (active)
same,normalized growth,"S. cerevisiae deletion strains, locus YNL183C, strain NPR1, active compounds read low",0.959
same,normalized growth,"S. cerevisiae deletion strains, locus YNL209W, strain ssb2, active compounds read low",0.902 (active)
same,normalized growth,"S. cerevisiae deletion strains, locus YNL233W, strain BNI4, active compounds read low",0.828 (active)
same,normalized growth,"S. cerevisiae deletion strains, locus YNL248C, strain rpa49, active compounds read low",0.617 (active)
same,normalized growth,"S. cerevisiae deletion strains, locus YNL250W, strain rad50, active compounds read low",0.949
same,normalized growth,"S. cerevisiae deletion strains, locus YNL271C, strain bni1, active compounds read low",0.855 (active)
same,normalized growth,"S. cerevisiae deletion strains, locus YNL298W, strain CLA4, active compounds read low",0.943
same,normalized growth,"S. cerevisiae deletion strains, locus YNL307C, strain MCK1, active compounds read low",0.737 (active)
same,normalized growth,"S. cerevisiae deletion strains, locus YNL322C, strain KRE1 (second series), active compounds read low",0.902 (active)
same,normalized growth,"S. cerevisiae deletion strains, locus YNR049C, strain mso1, active compounds read low",0.903 (active)
same,normalized growth,"S. cerevisiae deletion strains, locus YNR052C, strain pop2, active compounds read low",0.875 (active)
same,normalized growth,"S. cerevisiae deletion strains, locus YOL006C, strain TOP1, active compounds read low",0.598
same,normalized growth,"S. cerevisiae deletion strains, locus YOL012C, strain htz1",0.342
same,normalized growth,"S. cerevisiae deletion strains, locus YOL147C, strain pex11, active compounds read low",0.921 (active)
same,normalized growth,"S. cerevisiae deletion strains, locus YOR001W, strain rrp6, active compounds read low",0.807 (active)
same,normalized growth,"S. cerevisiae deletion strains, locus YOR061W, strain CKA2, active compounds read low",0.925
same,normalized growth,"S. cerevisiae deletion strains, locus YOR069W, strain VPS5, active compounds read low",0.915 (active)
same,normalized growth,"S. cerevisiae deletion strains, locus YOR070C, strain gyp1, active compounds read low",0.856 (active)
same,normalized growth,"S. cerevisiae deletion strains, locus YOR080W, strain dia2, active compounds read low",0.908 (active)
same,normalized growth,"S. cerevisiae deletion strains, locus YOR083W, strain WHI5, active compounds read low",0.82 (active)
same,normalized growth,"S. cerevisiae deletion strains, locus YOR106W, strain vam3, active compounds read low",0.752 (active)
same,normalized growth,"S. cerevisiae deletion strains, locus YOR136W, strain idh2, active compounds read low",0.942
same,normalized growth,"S. cerevisiae deletion strains, locus YOR144C, strain elg1, active compounds read low",0.927 (active)
same,normalized growth,"S. cerevisiae deletion strains, locus YOR184W, strain ser1, active compounds read low",0.577 (active)
same,normalized growth,"S. cerevisiae deletion strains, locus YOR231W, strain MKK1, active compounds read low",1.01
same,normalized growth,"S. cerevisiae deletion strains, locus YOR265W, strain rbl2, active compounds read low",0.883 (active)
same,normalized growth,"S. cerevisiae deletion strains, locus YOR270C, strain vph1, active compounds read low",0.583 (active)
same,normalized growth,"S. cerevisiae deletion strains, locus YOR290C, strain snf2, active compounds read low",0.785 (active)
same,normalized growth,"S. cerevisiae deletion strains, locus YOR316C, strain cot1, active compounds read low",0.939
same,normalized growth,"S. cerevisiae deletion strains, locus YPL051W, strain arl3, active compounds read low",0.73 (active)
same,normalized growth,"S. cerevisiae deletion strains, locus YPL055C, strain LGE1, active compounds read low",0.722 (active)
same,normalized growth,"S. cerevisiae deletion strains, locus YPL078C, strain atp4, active compounds read low",0.791 (active)
same,normalized growth,"S. cerevisiae deletion strains, locus YPL106C, strain sse1, active compounds read low",0.521 (active)
same,normalized growth,"S. cerevisiae deletion strains, locus YPL240C, strain hsp82, active compounds read low",0.825 (active)
same,normalized growth,"S. cerevisiae deletion strains, locus YPL256C, strain CLN2, active compounds read low",0.949
same,normalized growth,"S. cerevisiae deletion strains, locus YPR119W, strain clb2, active compounds read low",0.907 (active)
same,normalized growth,"S. cerevisiae deletion strains, locus YPR141C, strain kar3, active compounds read low",0.926
same,normalized growth,"S. cerevisiae deletion strains, locus YPR163C, strain tif3, active compounds read low",0.749 (active)
same,normalized growth,"S. cerevisiae deletion strains, locus YPR167C, strain met16, active compounds read low",0.899 (active)
same,normalized growth,"S. cerevisiae deletion strains, strain wtn01, active compounds read low",0.909
same,normalized growth,"S. cerevisiae strains, strain wild type, active compounds read low",0.882 (active)
